The campaign covered roughly 96,000 compounds. About 1,400 (1.5%) were called active. The sample holds actives, similar compounds and a random draw of the others, so the mix is not that of the screen. A number with no mark means an inactive call.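 Rule for the calls: active = activation factor of 2 or more for CYP2C9 at a 5 µM dose; inactive = the rest.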
Each molecule was assayed against Cytochrome P450 2C9 (Homo sapiens) (UniProt P11712) (assay: human CYP2C9 activators, primary screen, biochemical, luminescence (AID 1024;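 note: 0 = sulfaphenazole-blocked wells and 1 = vehicle-only wells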)). Settings: recombinant CYP2C9, luciferin-H conversion, at 5 µM, active compounds read high, factor 1 = untreated enzyme, 0 = blocked.
Sequence of Cytochrome P450 2C9 (Homo sapiens) (P11712 whole entry, looked up): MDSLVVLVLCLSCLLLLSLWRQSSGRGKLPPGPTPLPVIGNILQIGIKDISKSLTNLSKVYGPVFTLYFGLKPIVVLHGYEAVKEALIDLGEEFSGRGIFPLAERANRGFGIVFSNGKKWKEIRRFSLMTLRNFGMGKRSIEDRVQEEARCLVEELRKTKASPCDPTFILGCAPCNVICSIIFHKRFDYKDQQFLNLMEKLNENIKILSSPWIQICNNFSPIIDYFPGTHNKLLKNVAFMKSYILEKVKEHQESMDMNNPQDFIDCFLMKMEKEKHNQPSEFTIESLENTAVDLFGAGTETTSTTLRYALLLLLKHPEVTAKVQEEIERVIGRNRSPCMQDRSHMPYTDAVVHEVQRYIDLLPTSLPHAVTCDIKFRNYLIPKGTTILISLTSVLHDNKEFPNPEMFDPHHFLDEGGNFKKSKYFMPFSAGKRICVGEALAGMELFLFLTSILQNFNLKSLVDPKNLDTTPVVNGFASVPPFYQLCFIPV

Structure (SMILES)	activation factor
COc1ccc(CCNC(=O)COC(=O)c2ccc[nH]c2=O)cc1	0.8
O=C(c1cc(-c2ccc(O)cc2)on1)N1CCCc2ccccc21	0.4
CC(C)C(C)NC(=O)COc1ncnc2ccccc12 (stereo not given)	0.9
O=C(CNS(=O)(=O)c1cccc(C(F)(F)F)c1)Nc1ccccc1F	1.2
O=C(C(NS(=O)(=O)c1cccc2nsnc12)c1ccccc1)N1CCN(c2ccccc2)CC1 (stereo not given)	0
COc1ccccc1NC(=S)NC(=O)C(C)C	0.9
CC(=O)Nc1ccc(S(=O)(=O)N2CCCC2C(=O)O)cc1 (stereo not given)	1.1
c1ccc(COc2ccccc2CNCc2cccnc2)cc1	1.1
COc1ccc(CNC(=O)C2CCC(CNc3c(N4CCOCC4)c(=O)c3=O)CC2)cc1 (stereo not given)	1.1
CCC(C)NC(=O)c1cc(Cl)ccc1OC (stereo not given)	2.7 (active)
CCOC(=O)c1sc(C)c2c1NC(C)(c1cccc3ccccc13)NC2=O (stereo not given)	0
COc1ccccc1NC(=O)/C=C/C(N)=O	1.2
O=C(Nc1ccc2c(c1)OCO2)C1CC(c2c(F)cccc2Cl)=NO1 (stereo not given)	2.6 (active)
COc1cc(/C=N\NC(=O)CNC(=O)c2cccc([N+](=O)[O-])c2)ccc1O	1.1
COc1ccc(-c2nc(-c3ccccc3)no2)c(OC)c1	1.1
Cc1cccc(N(CC(=O)Nc2ccc(-c3nc4ccc(C)cc4s3)cc2)S(C)(=O)=O)c1	0.9
COc1cccc2cc(C(=O)N(C)C)c(=O)oc12	2 (active)
Cn1cc(CCC(=O)NCc2ccc3c(c2)OCO3)c2ccccc21	2.2 (active)
C=CCNC(=O)c1sc(SC)cc1-c1ccc(Cl)cc1	0.4
CCCn1c(C(Cc2ccccc2)NC(=O)COC)nc2ccccc21 (stereo not given)	0.3
COc1ccc(/C=C2\CCCC3C2=NN(C(=O)c2scnc2C)C3c2ccc(OC)cc2)cc1 (stereo not given)	0.2
CCOC(=O)C1(S(=O)(=O)c2ccc(Cl)cc2)CCN(Cc2ccccc2)CC1	0.8
Cc1cc(C)c(S(=O)(=O)NCCCN2CCOCC2)cc1Br	2 (active)
Cc1cccc(C)c1NC(=O)c1ccc(CN2CCc3ccccc3C2)cc1	1.1
O=c1c([N+](=O)[O-])cc(C(F)(F)F)cn1Cc1cccc(Cl)c1	0.8
COc1ccc(Cl)cc1NC(=O)c1oc(C)nc1C	2.7 (active)
O=C(NCc1ccccn1)c1cc2ccccc2oc1=O	1.3

Structure (SMILES)	activation factor
COc1ccc(OC)c(/C=N/NC(=O)CSc2nnc(C)n2-c2ccccc2)c1	0.8
COc1ccc(-c2csc3nc(-c4ccccc4F)oc(=O)c23)cc1OC	1
O=C(Nc1nccs1)C1CCCN1S(=O)(=O)c1cccc2cccnc12 (stereo not given)	0.5
COC(=O)C(C)N(C#N)c1nc(C)nc(C)n1 (stereo not given)	2.4 (active)
CCOc1cc(C)c(Cl)cc1S(=O)(=O)n1nnc2ccccc21	0.6
Cc1cccc(C)c1NC(=O)CCS(=O)(=O)c1cccc2nsnc12	1
O=C(NC1CCCCC1)C1CC(=O)N(CCc2ccccc2)C1 (stereo not given)	1
Cc1c(CCO)c(=O)[nH]n1C(=O)c1c(F)cccc1F	1
O=c1c2ccccc2nc2n1C(CSCc1cccc(C(F)(F)F)c1)CS2 (stereo not given)	0.6
CO/N=C/c1ccc(N2CCN(C(=O)c3cccc(Cl)c3)CC2)c([N+](=O)[O-])c1	0.9
O=C(Nc1ccccc1C(F)(F)F)c1cc(-c2ccc(O)cc2)on1	3.3 (active)
O=S(=O)(c1cccs1)N1CCc2ccccc2C1	3.1 (active)
Cc1ccc(S(=O)(=O)NCC(=O)OCC(=O)N2CCc3ccccc32)cc1	1.3
CCOC(=O)N1CCN(CC(=O)n2c(C)c(C)c3ccccc32)CC1	2.3 (active)
Cc1nc(C)c(C(=O)Nc2ccc(C)c(F)c2)o1	1
Clc1ccc(Cl)c(Oc2ccc(Oc3nc(Cl)ccc3Cl)cc2)n1	2 (active)
N#Cc1ccsc1NC(=O)CN1CCCCC1	1.2
O=C1c2ccccc2C(=O)N1Cc1cc(-c2ccccc2Cl)no1	2.3 (active)
O=C(NCCCN1CCN(C2CCCCC2)CC1)Nc1ccccc1C(F)(F)F	1
CCc1cccc2c(C=C(C#N)C#N)cn(CC(=O)N3CCCCC3)c12	1
C=CCn1c(COc2ccccc2F)nnc1SCC(=O)N1CC(=O)Nc2ccccc21	0.9
O=C(Oc1ccccc1)Oc1ccc2c(c1)oc(=O)c1ccccc12	1.6
C=CCn1c(COc2ccccc2)nnc1SCC(=O)NCC(=O)OCC	1.1
Cc1c(Nc2cc(N3CCCC(C)C3)c3nonc3c2[N+](=O)[O-])c(=O)n(-c2ccccc2)n1C (stereo not given)	0.6
COc1ccc(S(=O)(=O)N2CCCC2)c(C)c1C	2.5 (active)
COc1ccc(NC(=O)C2CCCN(S(=O)(=O)c3cccc4cccnc34)C2)cc1 (stereo not given)	1.5
Cc1nn(-c2ccccc2)c(Cl)c1C(=O)Nc1ccccc1	1.5

Structure (SMILES)	activation factor
O=C(O)C1CC=CCC1C(=O)Nc1ccccc1C(=O)N1CCN(c2ccccc2)CC1 (stereo not given)	0.9
O=C(NCc1ccc2c(c1)OCO2)C1CCCN(S(=O)(=O)c2cccs2)C1 (stereo not given)	0.1
COc1ccc(Cl)cc1S(=O)(=O)Nc1cccc(C(=O)O)c1	0.9
Cn1nc([N+](=O)[O-])nc1Sc1ccc(C(C)(C)C)cc1	0.9
Cc1cc(C)c2c(-n3cccc3)c(C(=O)NNS(=O)(=O)c3ccc(F)cc3)sc2n1	0
COc1cccc(C(=O)Nc2ccc(NC(=O)c3ccco3)cn2)c1	0.8
Cc1cc(C)c2c3c(sc2n1)C(c1ccccc1)C(C#N)=C(N)O3 (stereo not given)	0.9
COc1ccc(S(=O)(=O)Nc2ccc(S(=O)(=O)N3CCCCC3)cc2)cc1OC	0.1
Cn1c(=O)cc(OCCCC(=O)N2CCN(Cc3ccc4c(c3)OCO4)CC2)c2ccccc21	0.9
COc1ccc(S(=O)(=O)N2CCCCC2)cc1Br	2.1 (active)
CCN(CC)S(=O)(=O)c1ccc2c3c(cccc13)C(=O)S2	1.5
O=C(/C=C\NCC(=O)c1ccccc1)c1ccccc1	0.9
Cc1cc(C)nc(NC(=O)Nc2ccccc2C(F)(F)F)n1	2.9 (active)
COc1cccc(C(=O)c2cc3ccc(O)cc3oc2=O)c1	0.1
COc1ccc(N(CC(=O)N/N=C/c2cccs2)S(=O)(=O)c2ccc(OC)c(OC)c2)cc1	0.6
CCOc1ccc(C(=O)Nc2cc(OC)ccc2OC)cc1	2.1 (active)
CS(=O)(=O)N1CCN(C(=O)c2cc3ccccc3oc2=O)CC1	1
CCN1CCN(c2ccc([N+](=O)[O-])cc2C(=O)c2ccc(Cl)cc2)CC1	1.6
C=CCNC(=O)c1cc(-c2ccccc2O)on1	1.5
COc1ccccc1NC(=O)COc1ccc(C(=O)OCC(=O)N(C(C)C)C(C)C)cc1OC	0.6
Cc1ccn(C(CC(=O)c2ccc(Br)cc2)C(=O)O)n1 (stereo not given)	2.1 (active)
Cc1ccc(NC(=S)NC2CCCC2)cc1	0.7
CCOc1ccccc1C(=O)NCCCn1ccnc1	0.3
O=C(CNC(=O)OCc1ccccc1)Oc1cc2oc(=O)cc(-c3ccccc3)c2cc1Cl	0.2
Cc1ccc(C(=O)OC2=CC(=O)CC(C)(C)C2)cc1	0.7
CCOc1ccccc1NC(=O)Nc1cc(OC)ccc1OC	1
COc1cccc(NC(=O)c2ccccc2SC)c1	1

Structure (SMILES)	activation factor
Cc1nnsc1S(=O)(=O)Cc1ccccc1Cl	1
CC(C)CC(=O)Nc1cc(C(F)(F)F)ccc1N1CCOCC1	0.9
O=C(Cn1nc(C(F)(F)F)c2c1CCC2)NCc1ccc(F)cc1	3.2 (active)
Cc1onc(-c2c(Cl)cccc2Cl)c1C(=O)c1c[nH]c(C(=O)NC2CC2)c1	0.9
COc1cccc(C(=O)Nc2ccc(N3CCCC3)cc2)c1	0.9
O=S(=O)(c1cccs1)N1CCN(Cc2ccccc2)CC1	0.3
COc1ccccc1Cc1nc(-c2ccc(C)cc2)no1	0.9
CCOc1ccc(S(=O)(=O)Nc2ccc(S(=O)(=O)Nc3cc(OC)ccc3OC)cc2)cc1	0.2
COC(=O)c1cc(Cl)c(NC(=O)c2ccco2)cc1OC	2.4 (active)
O=C(CSCc1ccc([N+](=O)[O-])cc1)NCCSCc1ccccc1	0.6
Cc1ccc(S(=O)(=O)NCCN2CCOCC2)cc1C	0.8
COc1ccc(C2SCCN2S(=O)(=O)c2ccccc2)cc1OC (stereo not given)	2.1 (active)
CNC(=O)c1csc(-c2ccccc2)n1	0.9
O=C(CSc1nc(C2CC2)nc2ccccc12)Nc1ccc2c(c1)OCCO2	0.6
COc1ccccc1N1CCN(C(=O)CSc2nnc(-c3ccoc3C)o2)CC1	0.7
COC(=O)c1c(C)c(C)nc(N)c1C#N	1.1
FC(F)(F)c1cccc(-c2cc3ccccc3nc2N2CCCC2)c1	0.9
Cc1nn(C)c(Oc2ccccc2)c1CCNS(=O)(=O)c1ccc(F)cc1	0.5
COc1ccc([N+](=O)[O-])cc1NC(=O)CCc1ccccc1	1.7
CCCCNCc1ccc(SC)cc1	1
COc1ccccc1-c1nnc(SCC(=O)Nc2ccccc2)o1	1.6
O=C(NCc1ccco1)C1CCCN(S(=O)(=O)c2ccccc2)C1 (stereo not given)	0.7
CCN(CC)c1ccc(/C=N/Nc2nc(C)cc(=O)[nH]2)cc1	1.2
O=C(c1ccc2c(c1)OCCO2)C1CCN(S(=O)(=O)c2cccc(F)c2)CC1	1.2

Reference: PubChem BioAssay AID1024 (Sanford-Burnham Center for Chemical Genomics, 2008)
